The whole screen tested about 300,000 compounds, of which about 3,200 (1.1%) were called active.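 The calls were made as follows: active = inhibition above the campaign mean inhibition plus 3 SD (cut at about 35% in these data); inactive = the rest.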 Shown is part of a subset that was picked to be rich in actives.
These compounds were tested against Glutathione S-transferase omega-1 (Homo sapiens) (UniProt P78417) (assay: inhibitors of recombinant GSTO1, primary screen, counter-screen for RBBP9 inhibitor project, biochemical, fluorescence polarization (AID 1974;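 also: 0% = GSTO1-1 with DMSO and 100% = wells lacking GSTO1-1 enzyme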)). Conditions: recombinant GSTO1, activity-based probe fluorescence polarization; at 5.96 µM; active compounds read high.
Glutathione S-transferase omega-1 (Homo sapiens), sequence (P78417 whole entry, looked up): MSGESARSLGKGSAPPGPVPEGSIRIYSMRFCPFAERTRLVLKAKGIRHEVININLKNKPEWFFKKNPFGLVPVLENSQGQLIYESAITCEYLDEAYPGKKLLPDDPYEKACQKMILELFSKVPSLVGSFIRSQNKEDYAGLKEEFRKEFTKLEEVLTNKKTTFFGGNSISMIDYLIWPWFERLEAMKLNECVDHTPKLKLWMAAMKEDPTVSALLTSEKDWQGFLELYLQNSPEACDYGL

SMILES | inhibition
CC(C)CN(C(=O)COC(=O)c1ccc(Cl)c(N)c1)c1c(N)n(Cc2ccccc2)c(=O)[nH]c1=O | 3.23% (inactive)
COc1ccc(N2CCN(S(=O)(=O)c3cc4c5c(c3)C(C)C(=O)N5CCC4)CC2)cc1 (configuration not stated) | 8.18% (inactive)
CC(Oc1cccc(Cl)c1)C(=O)Nc1ccc(S(=O)(=O)Nc2ncccn2)cc1 (configuration not stated) | -7.06% (inactive)
Cc1ccc([C@@H]2CC=C(C(=O)O)[C@H](c3cccc(Cl)c3)N2S(=O)(=O)c2ccc(C)cc2)cc1 | -107% (inactive)
C=CCNC(=O)c1cc(-c2ccccc2O)on1 | 3.47% (inactive)
COc1ccc(NC(=O)CSc2nc(C)cs2)cc1 | 4.13% (inactive)
CCN(CCCNC(=O)c1ccc2c(c1)NC(=O)CN2C)c1cccc(C)c1 | 52.9% (active)
CC(C)Cn1c(N)c(C(=O)NCc2cccs2)c2nc3ccccc3nc21 | 38.5% (active)
O=C(CCN1C(=O)c2ccccc2C1=O)NCCN1CCOCC1 | 6.46% (inactive)
Cc1nc2ccccc2c(=O)n1-c1ccc(F)c(NC(=O)c2cccs2)c1 | -6.66% (inactive)
c1ccc(CSc2nnc(-c3ccco3)c(-c3ccco3)n2)cc1 | 59.8% (active)
O=C(c1cccnc1)N(c1cc2sc(=O)oc2c2ccccc12)S(=O)(=O)c1ccccc1 | 66.5% (active)
CC(=O)c1ccc(-c2ccc(Cn3c(C)nc4cc(N)c(C)nc43)cc2)cc1 | 4.41% (inactive)
CC1=CC(C)(C)Nc2ccc(OC(=O)CN3C(=O)C4CCCCC4C3=O)cc21 (configuration not stated) | 48.4% (active)
NC(=O)C1CCN(C(=O)c2cn(-c3ccccc3)nc2-c2cccnc2)CC1 | 4.31% (inactive)
Cc1ccc2occ(/C=N/NC(=O)c3ccccc3C)c(=O)c2c1 | 23.9% (inactive)
Cc1ccc(CSCC(=O)N(C)CC(=O)Nc2ccc(C)cc2)cc1 | -11.5% (inactive)
CCOc1ccc(/C=C/C(=O)OCC(=O)c2ccccc2OC)cc1OC | -2.58% (inactive)
CCCC(=O)Nc1ncnc2c1ncn2[C@@H]1O[C@@H]2OP(=O)(O)OC[C@H]2[C@H]1OC(=O)CCC | -0.48% (inactive)
Cc1cc(C)cc(NC(=O)COc2coc(CN3CCN(c4ccccc4)CC3)cc2=O)c1 | -4.3% (inactive)
O=C(NCCN1CCOCC1)c1cc(-c2cccs2)nc2ccccc12 | -2.35% (inactive)
O=C(CN1C(=O)C2C3CCC(C3)C2C1=O)Oc1ccc2ccccc2c1 (configuration not stated) | 12.6% (inactive)
CCOc1ccc(NC(=O)CSc2nc3c(c(=O)n2-c2ccccc2OC)SCC3)cc1 | 9.5% (inactive)
COc1cccc(NC(C)=[N+](C)CCNS(=O)(=O)c2ccc(Cl)cc2)c1 | 8.66% (inactive)
O=C(Nc1nc(-c2ccco2)c(-c2ccco2)s1)c1ccco1 | 28.3% (inactive)
Cc1ccc(C(=O)OCC(=O)N2CC(C)CC(C)C2)cc1S(=O)(=O)N1CCCCC1 (configuration not stated) | 1.6% (inactive)
Cc1ccc(C)c(OCC(=O)N2CCN(C(=O)c3ccco3)CC2)c1 | -2.08% (inactive)
